High-throughput results (PubChem BioAssay)
Shown are actives, neighbours in structure and some others; about 2.4% of the full set was active somewhere.
D2 PAM-1: positive allosteric modulators of human D2 dopamine receptor; P14416; HEK293 T-REx D2, calcium flux, EC20 dopamine potentiation; potentiation, % at 10 µM; hit rate 0.34% among 340,000;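 active means potentiation over 3 SD above the plate norm, cut at about 30% in these data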; further: 0% is about no effect
Target sequence (P14416 whole entry, looked up): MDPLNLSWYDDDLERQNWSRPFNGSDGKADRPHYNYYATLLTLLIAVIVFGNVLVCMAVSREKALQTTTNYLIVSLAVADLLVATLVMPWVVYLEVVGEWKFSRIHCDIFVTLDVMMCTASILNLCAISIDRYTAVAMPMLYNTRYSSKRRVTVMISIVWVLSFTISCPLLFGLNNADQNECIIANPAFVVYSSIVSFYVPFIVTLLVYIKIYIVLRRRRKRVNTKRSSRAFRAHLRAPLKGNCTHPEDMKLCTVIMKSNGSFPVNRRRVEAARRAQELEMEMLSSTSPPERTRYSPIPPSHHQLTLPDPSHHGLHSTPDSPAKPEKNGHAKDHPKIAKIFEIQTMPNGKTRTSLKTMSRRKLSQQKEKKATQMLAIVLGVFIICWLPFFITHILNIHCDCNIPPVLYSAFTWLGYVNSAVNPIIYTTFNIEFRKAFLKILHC
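Tetracycline-induced HEK293 T-REx cells force-coupled to calcium signalling expressed D2; compounds were pin-added after a 10 s baseline, read kinetically 180 s, then an EC20 dopamine challenge followed with a further 180 s calcium read.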
D2 ag-1: activates the human D2 dopamine receptor. P14416. hit rate 0.53% among 340,000. HEK293 T-REx D2 cells, calcium flux agonist mode. activation, % at 2 µM;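 active means activation over 3 SD above normal in the single-dose calcium agonist read, cut at about 30% in these data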; further: 0% is about no effect
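Calcium-flux readout, 1 cycle/sec over 180 s following compound pin transfer, in inducible HEK293 Trex D2 cells (force-coupled); dopamine controls included. Positive calcium responses during this window marked compounds as potential agonists.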
D2 PAM-2: human D2 receptor positive allosteric modulation; DiscoveRx D2 beta-arrestin cells, luminescence, 90 min; 100% = 57 uM dopamine signal; potentiation, % (concentration not given with the values); hit rate 0.23% among 360,000; P14416; in the data active means potentiation above about 50%; inconclusive means mostly about 30% to 49%
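PathHunter beta-arrestin assay in DiscoveRx D2 cells. Compounds were added with an EC20 of dopamine (50 nM final) for 90 min at 37 deg C. Luminescence was read 1 h after detection reagent, with 57 uM dopamine as the EC100 control.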
D2 ag-2: agonists of human D2 dopamine receptor (beta-arrestin). P14416. DiscoveRx PathHunter D2 beta-arrestin, luminescence, 90 min; 100% = 57 uM dopamine signal. activation, % (test concentration not listed). hit rate 0.084% among 360,000; in the data active means activation above about 40%; inconclusive means between about 15% and that limit
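Agonist mode: compounds alone added to overnight-plated D2 PathHunter cells for 90 min at 37 C, with 57 uM final dopamine (EC100) defining full response. Beta-arrestin recruitment detected by chemiluminescent reagent, read after 1 h at ambient temperature.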
D2 antag: antagonists of human D2 dopamine receptor; AID 485344; HEK293 TREx D2 cells, calcium flux, dopamine EC80; hit rate 2% among 340,000; inhibition, % at 10 µM; P14416; in the data active means inhibition above about 30%; inactive means below that, where a call was filed; further: 0% is about no effect
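In this primary screen, negative modulation is detected by tracking calcium flux after an EC80 dopamine challenge in inducible HEK293 T-REx D2 cells preexposed to test compound for 180 s.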
D3 ag: confirmation of human D3 dopamine receptor agonists, beta-arrestin; shares compounds with D2 ag-1; DiscoveRx D3 beta-arrestin cells, luminescence, 90 min; Potency, µM (highest dose often 76.9 µM), for inactives: at the highest dose activation, usual class: activators; hit rate 4% among 2,300;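 further: potency means the concentration at half of the fitted maximal effect; 100% = dopamine control response; nearly all actives have a fitted effect of over 70% in size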
D2 ag-3: counter-screen for D3 agonists: human D2 dopamine receptor agonism; Potency, µM (top dose mostly 76.9 µM), without a hit: at the top dose activation, actives largely listed as activators; DiscoveRx PathHunter D2 beta-arrestin, luminescence, 90 min; response scale: percent relative to full dopamine signal; hit rate 5.9% among 2,300; shares compounds with D2 ag-1; further: potency means the concentration at half of the fitted maximal effect; % of control where 0% means no effect; nearly all actives have a fitted effect of over 70% in size
* hit, by the source's call; ? = inconclusive; . = not tested or not shown. Unless noted, the call rests on the fitted dose curve; in most records, active means well fitted activation curve with a large enough effect; inconclusive means small, poorly fitted or top-dose-only effect; inactive means flat fitted curve, though single readings scatter.

SMILES	D2 PAM-1	D2 ag-1	D2 PAM-2	D2 ag-2	D2 antag	D3 ag	D2 ag-3
COc1cc2c(C(=O)NCCCN3CCN(c4cccc(Cl)c4)CC3)cn(C)c(=O)c2cc1OC	-26	4	-31	3	-7	.	.
O=C(NCCN1CCOCC1)c1ccc2c(c1)N(Cc1ccccc1)C(=O)CS2	.	-1	-9	0	-16	.	.
COc1ccc(OC)c(CNc2ccc([N+](=O)[O-])cc2C)c1	-26	57*	-1	-1	8	-12%	3%
Cc1csc(=O)n1CCC(=O)OC(C)C(=O)Nc1ccc(N2CCOCC2)cc1 (stereo not given)	-5	-1	-1	7	-4	.	.
CCOc1ccccc1NC(=O)c1cccc(NC2=NC3CS(=O)(=O)CC3S2)c1 (stereo not given)	3	0	0	-4	0	.	.
O=C(Nc1ccccc1O)c1cc2cc(Br)ccc2oc1=O	-4	-3	-9	1	-10	.	.
COc1ccccc1C(=O)NCC(=O)N/N=C/c1cn[nH]c1-c1ccccc1	-22	67*	8	5	22	8%	3%
CCOC(=O)N1CCC(Nc2c(NCCN3CCN(c4ccccc4F)CC3)c(=O)c2=O)CC1	-9	43*	-11	2	24	?	3%
O=C(OCCc1cc2ccccc2c(=O)o1)c1cccc(Br)c1	10	-1	-12	-1	-4	-5%	6%
O=C(COC(=O)c1cc(-c2ccccc2)nc2ccccc12)c1ccc(Br)cc1	-1	.	.	.	.	.	.
OC(COCc1ccccc1)CN1CCN(c2ccccc2F)CC1 (stereo not given)	-22	64*	-29	6	111*	?	?
CCOC(=O)c1cc2c(=O)n3ccccc3nc2n(CC2CCCO2)c1=NC(=O)c1ccc(C)cc1 (stereo not given)	17	-1	.	.	.	.	.
CCc1ccccc1NC(=S)N1CCN(c2ccccn2)CC1	-16	33*	-16	3	1	-7%	?
CCCN(CCC)CCCNC(=S)Nc1ccc2nc(N3CCN(CC)CC3)cc(C)c2c1	-16	17	-13	-1	-1	8%	2%
CNC(=O)c1sccc1-n1cccc1	0	0	-19	-1	-9	.	.
CCCCC/C=C/C1=CC(=O)C[C@H](c2ccc3c(c2)OCO3)C1	-4	0	-10	-3	31*	-5%	-1%
Cc1ccc(N2C(=O)c3cccc4c(N5CCN(C)CC5)ccc(c34)C2=O)c2cccnc12	-15	32*	-8	-3	6	-7%	-1%
C=CCN1C(=O)CSc2ccc(C(=O)NC(C)c3ccccc3)cc21 (stereo not given)	6	0	-30	-4	-2	.	.
Cc1cc(C)nc(/N=C(\N)Nc2ccc(OCCC(C)C)cc2)n1	-22	83*	-9	3	52*	-2%	27%
COc1cccc(CNC(=O)CCc2cn(Cc3ccccc3Cl)c3ccccc23)c1	.	1	.	.	.	.	.
O=C(Nc1ccc(Br)cc1)Nc1nc2c(s1)CCCCCC2	1	2	.	.	.	.	.
O=C(CCCn1c(=O)[nH]c2ccsc2c1=O)N1CCN(Cc2ccc3c(c2)OCO3)CC1	-6	.	-19	-3	.	-1%	10%
CC(NC(=O)c1ccc2c(c1)OCO2)C(c1cccs1)N1CCN(c2ccccc2)CC1 (stereo not given)	-24	43*	-1	-2	-8	0%	3%
CC(=O)N1C(O)CC(C)N1c1ccccc1 (stereo not given)	-3	0	8	2	0	2%	-3%
COc1ccc(OCC(O)CN2CCN(c3ncccn3)CC2)cc1 (stereo not given)	-20	70*	-19	?	62*	?	?
SMILES	D2 PAM-1	D2 ag-1	D2 PAM-2	D2 ag-2	D2 antag	D3 ag	D2 ag-3
Cc1cc(C(=O)NNc2ccc(F)cc2F)no1	-19	49*	-6	6	8	-2%	-1%
CCOC(=O)N1CCC(NCCNC(=O)c2cccs2)CC1	.	6	-26	8	6	-9%	11%
Cc1ccc(C)c(NC(=O)Cn2cc(C(=O)C3CCCCC3)c3ccccc32)c1	12	0	.	.	.	.	.
COc1ccc(-n2cc(-c3ccccc3)c3c(NCCc4ccc(OC)c(OC)c4)ncnc32)cc1	.	0	.	.	.	.	.
Cc1[nH]nc2c1C(c1ccsc1)C1=C(CC(C)(C)CC1=O)N2 (stereo not given)	-4	42*	-14	-3	10	-10%	-6%
COC(=O)c1ccc(Cl)cc1NC(=O)Nc1nnc(N(C)C2CCCCC2)s1	4	1	.	.	.	.	.
CC(=O)CCc1ccc(OCC(O)CNCCOc2ccc(C)cc2)cc1 (stereo not given)	-26	66*	-7	6	61*	?	?
CC(OC(=O)COc1ccc(C#N)cc1)C(=O)c1ccccc1 (stereo not given)	3	0	1	3	32*	-2%	-4%
CN1CCc2c(sc(NC(=O)Cc3ccccc3)c2C#N)C1	-23	78*	14	5	70*	13%	?
O=C(c1cc(-c2ccc(F)cc2)on1)N1CCCC1	-11	0	-3	0	25	-11%	-3%
CCOC(=O)C1(Cc2ccccc2)CCN(Cc2cnn(CC)c2)CC1	-4	0	-6	1	7	.	.
Cc1nc2cc(NC(=O)C3(C)CCCN(C(C)C)C3)ccc2o1 (stereo not given)	.	.	-8	-5	.	.	.
C[C@@H]1CCCCCCCCC(=O)OCCN1C(=O)OC(C)(C)C	-4	1	0	-1	13	2%	2%
COc1cc(C(=O)OCc2ccc(C)cc2)cc(NC(=O)c2cccs2)c1OC	20	6	9	-5	38*	-6%	22%
O=C(c1ccccc1)N1CCN(Cc2ccccc2)CC1	-11	3	-28	1	21	-23%	?
OC(CN1CCCCC1)Cn1c2ccccc2c2cc(Br)ccc21 (stereo not given)	-28	39*	-10	7	80*	15%	-1%
C/C=C(\C)CN1CCN(c2ccccc2)CC1	-21	79*	-10	13	75*	2%	25%
